Assay outcomes (PubChem BioAssay)
Mot1-301 SUMO: yeast Mot1-301 growth rescue at high temperature, primary screen, SUMOylation pathway inhibitor project, S. cerevisiae, ATP luminescence, 38.5C. S. cerevisiae Mot1-301 growth rescue; percent above DMSO median, 100 means doubled. growth rescue, % at 18.8 µM. 320,000 compounds, 1% hits. AID 2716, 2010;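 active = every valid replicate shows activation above 250% relative to neutral control wells; inactive = the rest, any valid replicate at or below 250%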
TIM10 inh: growth inhibitors of isogenic TIM10 control yeast, primary screen, counter-screen for tim10-1 yeast inhibitor project, luminescence, uHTS. S. cerevisiae TIM10 strain growth, BacTiter-Glo luminescence, 24 h. inhibition, % at 10 µM. 330,000 compounds, 1.4% hits;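 active = inhibition of 40% or more at the single tested concentration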;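 note: wild-type TIM10 isogenic control strain grown at permissive 25 °C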
tim10-1 inh: growth inhibitors of tim10-1 mutant yeast, primary screen, luminescence, uHTS | S. cerevisiae tim10-1 ts strain growth, BacTiter-Glo, 24 h | inhibition, % at 20 µM | 330,000 compounds, 2.2% hits | AID 463190, 2010;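 active = inhibition of at least 40%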;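 note: mutant grown at 25 °C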
tim23-1 inh: growth inhibitors of tim23-1 mutant yeast, primary screen, luminescence, uHTS; S. cerevisiae tim23-1 growth, BacTiter-Glo luminescence, 24 h; inhibition, % at 20 µM; 330,000 compounds, 1.3% hits; AID 463212, 2010;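 active = growth inhibition of the mutant yeast at or above 50%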;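 note: temperature-sensitive mutant grown at 25 °C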
PfHsp90 set2: growth inhibition of PfHsp90-expressing yeast, primary screen, antimalarial PfHsp90 inhibitor project, S. cerevisiae, BacTiter-Glo luminescence, single point, set 2; BacTiter-Glo ATP, 48 h; yeast lacking PDR1 and PDR3 efflux regulators; AID 504621, 2011; 310,000 compounds, 0.32% hits; inhibition, % at 9.4 µM;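 active = every replicate shows inhibition above about 80%, whatever the replicate mean, limit read from the data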
Numbers stand for hits; – = inactive; · = no result shown; ! = repeats disagree. Only some compounds are listed: those with a hit (about 4.4% of all), similar ones and a draw of the others.

SMILES	Mot1-301 SUMO	TIM10 inh	tim10-1 inh	tim23-1 inh	PfHsp90 set2
COc1ccc(OCC(=O)N2CCN(Cc3ccc(SC)cc3)CC2)cc1	262	–	–	–	–
Clc1cc(I)cc(Cl)c1NC1=NCCN1	–	–	–	–	–
ClC1C(Cl)C(Cl)C(Cl)C(Cl)C1Cl (stereo not drawn)	331!	–	–	–	–
CC(C)(C)C(O)C(Oc1ccc(Cl)cc1)n1cncn1 (stereo not drawn)	–	–	–	–	102
CN(C)c1ccc(/C=C2/C(=O)NC(=O)N(Cc3ccco3)C2=O)cc1	383	–	–	–	–
CCn1nc(-c2cccs2)nc2c(=O)n(C)c(=O)nc1-2	·	·	·	·	108
CC(=O)OC1C(=O)OCC23CCC4(C)OC4C2OC2CC(OC(=O)C=CC=CC(=O)OCCC1C)C3(C)C21CO1 (stereo not drawn)	·	·	·	·	131
O=c1c2ccccc2nc(-c2ccc(-c3ccccc3)cc2)n1-c1ccncc1	–	–	–	–	107
CC(=O)OC1(C)CC(C)C(=O)C(C(O)CC2CC(=O)NC(=O)C2)C1 (stereo not drawn)	·	·	·	·	105
CSc1ccc(C(=O)C2CCCN(Cc3cnc(SC)nc3)C2)cc1 (stereo not drawn)	305	–	–	–	–
COC(=O)C1=C(c2ccc(F)cc2F)C[C@@H]2CC[C@H]1N2C(=O)NC1Cc2ccccc2C1	–	–	–	–	–
O=C1C=CC(=O)C2C1C1(Cl)C(Cl)=C(Cl)C2(Cl)C1(Cl)Cl (stereo not drawn)	·	·	·	·	92
O=C1Nc2ccc(Br)cc2C(c2ccccc2Cl)=NC1O (stereo not drawn)	574	–	–	–	–
COC(=O)C1=C(c2ccc(OC)c(OC)c2)C[C@@H]2CC[C@H]1N2C(=O)NC(C)C	–	–	–	–	–
O=C(O)C(Cl)(Cl)Cl	–	–	–	–	·
CC(OC(=O)c1cn(C)c2ccccc12)C(=O)N(C)c1ccccc1 (stereo not drawn)	·	–	–	–	–
CCN(CC)C(=O)c1ccc(NC(=O)CN2CCc3cc(OC)c(OC)cc3C2)cc1	–	–	–	–	–
O=[N+]([O-])/C=C/c1c(Cl)cccc1Cl	·	·	·	·	145
Cc1cccc(N=C2c3cc([N+](=O)[O-])ccc3-c3c2cc([N+](=O)[O-])cc3[N+](=O)[O-])c1	·	·	·	·	107
CC1CN(c2ccc([N+](=O)[O-])cc2Cl)CCN1 (stereo not drawn)	–	–	–	–	–
CCCCCCC(Cl)(Cn1ccnc1)c1ccccc1 (stereo not drawn)	–	–	–	–	101
Oc1ccccc1-[n+]1c(-c2ccccc2)cc(-c2ccccc2)c(O)c1-c1ccccc1	366	–	–	–	–
C1CCC(NC2CCCCC2)CC1	–	–	–	–	–
CCOC(=O)CCCCCNC(=O)c1c(O)[nH]c(=O)[nH]c1=O	–	–	–	–	–
CCOc1cc2c(cc1OCC)-n1cccc1C(c1cc(OC)ccc1F)NC2 (stereo not drawn)	–	–	–	–	–
SMILES	Mot1-301 SUMO	TIM10 inh	tim10-1 inh	tim23-1 inh	PfHsp90 set2
Cc1nc2c(c(=O)[nH]1)C(c1ccccc1Cl)c1c(c3ccccc3oc1=O)O2 (stereo not drawn)	–	–	–	–	·
COc1ccc(OCC(=O)N2CCN(Cc3ccc4c(c3)OCO4)CC2)cc1	–	–	–	–	–
C[C@]12CCC3C(CC[C@H]4C[C@H](O)CC[C@]34C)C1[C@@H](O)[C@@H](O)[C@@H]2O (stereo partly drawn)	–	–	–	–	–
Clc1ccc(COC(Cn2ccnc2)c2ccc(Cl)cc2Cl)c(Cl)c1 (stereo not drawn)	–	–	–	–	81
COC(=O)[C@@]1(C#N)[C@@H]2C=CC(C(C)=O)=CN2[C@@H](C(N)=O)[C@@H]1c1ccc(F)cc1	–	–	–	–	–
CC(=NNC(=S)N1CC2CCC(CC2)C1)c1nccs1	·	·	·	·	121
O=[N+]([O-])c1cccc(O)c1	–	–	–	–	–
Cc1ccc(Cn2nnnc2CN2CCC(n3nnc4cc(C(F)(F)F)ccc43)CC2)cc1	–	–	–	–	·
COc1cccc2c1N=C1CCCC3CN(C(C)=O)CCC123 (stereo not drawn)	·	·	·	·	–
CC(O)C1C=CC=CC(=O)OC2CC3OC4C5OC5(C)CCC4(COC(=O)C4OC4(C)C(O)CO1)C2(C)C31CO1 (stereo not drawn)	·	·	·	·	–
